# SMN2 splice up = qHTS Assay for Enhancers of SMN2 Splice Variant Expression; HEK293 SMN2-luciferase splicing reporter, luminescence, 30-36 h; hit rate 2.8% among 210,000; Potency, µM (doses to about 46.1 µM), without a hit: at the highest dose activity change, positive = activation, most hits filed as activators; also: % of control where 0% means no effect; nearly all actives have a fitted effect of over 55% in size
#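 HEK293 cells carry an SMN2 minigene-luciferase reporter in which exon 7 inclusion puts luciferase in frame. Cells were seeded at 2000 cells/well, attached for 10-12 hours, then exposed to compounds for 30-36 hours at 37C before ONE-Glo luminescence.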
# FLuc modulator = qHTS profiling assay for firefly luciferase inhibitor/activator using purifed enzyme and Km concentrations of substrates (counterscreen for miR-21 project). purified FLuc, Km substrates, luminescence inhibition. hit rate 6.9% among 360,000. Potency, µM (doses to about 57.5 µM), inactives show at the top dose activity change, negative = inhibition, hits mostly inhibitors;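 also: plate controls were vehicle for no effect and reference inhibitor for full effect; nearly all actives have a fitted effect of over 55% in size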
# Target sequence (P08659 whole entry, looked up): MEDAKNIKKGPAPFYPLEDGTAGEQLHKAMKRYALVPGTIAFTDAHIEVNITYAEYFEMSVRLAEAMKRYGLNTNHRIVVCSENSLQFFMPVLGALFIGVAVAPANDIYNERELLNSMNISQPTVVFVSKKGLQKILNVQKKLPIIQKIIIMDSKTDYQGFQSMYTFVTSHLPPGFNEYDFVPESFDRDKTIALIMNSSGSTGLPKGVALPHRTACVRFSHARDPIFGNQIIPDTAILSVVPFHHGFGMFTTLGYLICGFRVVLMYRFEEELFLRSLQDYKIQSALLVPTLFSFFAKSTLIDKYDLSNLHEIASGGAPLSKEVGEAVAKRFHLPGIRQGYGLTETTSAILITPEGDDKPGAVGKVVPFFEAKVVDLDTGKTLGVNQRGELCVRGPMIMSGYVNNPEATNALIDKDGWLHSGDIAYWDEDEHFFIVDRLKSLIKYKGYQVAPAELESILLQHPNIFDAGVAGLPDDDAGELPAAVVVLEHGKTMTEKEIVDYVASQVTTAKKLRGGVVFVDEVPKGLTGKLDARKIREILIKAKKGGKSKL
#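 Biochemical qHTS of compounds, final roughly 60 µM downward over six points, against 10 nM purified firefly luciferase using Km concentrations of substrates (10 uM D-luciferin, 10 uM ATP) in Tris acetate pH 7.5 buffer; luminescence output.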
# ELG1 genotox = qHTS screen for small molecules that induce genotoxicity in human embryonic kidney (HEK293T) cells expressing luciferase-tagged ELG1; HEK293T ELG1-luciferase reporter, luminescence, 16 h; Potency, µM (doses to about 46 µM), without a hit: at the top dose activity change, positive = activation, actives largely listed as activators; hit rate 1.3% among 330,000; AID 504466, 2011; also: % of control where 0% means no effect; nearly all actives have a fitted effect of over 60% in size
#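 Genotoxicity was scored as increased ELG1-luciferase reporter signal, measured by ONE-Glo luminescence (30 min, room temperature). Compound or vehicle exposure of the HEK293T reporter cells lasted 16 hr at 37°C.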
# Rab9 prom act = qHTS Assay for Rab9 Promoter Activators. Huh7 Rab9 promoter-luciferase reporter, luminescence, 24 h. Potency, µM (top dose mostly 9.22 µM), for the others: at the top dose activation, negative = inhibition, most hits filed as activators. hit rate 2.8% among 320,000. AID 485297, 2010; also: % of control where 0% means no effect; nearly all actives have a fitted effect of over 60% in size
#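 Quantitative HTS format; Huh7 Rab9-luciferase reporter cells (1500/well) receive compound 2 h post-plating, incubate 24 h at 37 °C, then get luciferase reagent for 10 min before luminescence reading.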
# NPC1 prom act = qHTS Assay for NPC1 Promoter Activators; Huh7 NPC1 promoter luciferase reporter, 24 h; Potency, µM (highest dose often 9.22 µM), for the others: at the highest dose activation, usual class: activators; hit rate 2.4% among 320,000; also: % of control where 0% means no effect; nearly all actives have a fitted effect of over 60% in size
#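 NPC1 promoter–luciferase Huh7 cells; 24 h compound; luminescence.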
# An asterisk follows results filed as active; ? = inconclusive; / = not tested or not shown; [ ] = another dose, or the depositor's remark. Only some compounds are listed: those with a hit (about 7.4% of all), similar ones and a draw of the others. Calls follow the shape of the dose curve; as a rule, active = well fitted curve in the direction sought with a large enough effect; inconclusive = small, poorly fitted or top-dose-only effect, or another doubt; inactive = no such curve, though single readings can be large; an effect the other way counts as inactive or inconclusive. Potency is read from the fitted curve at half-maximal effect.
SMILES,SMN2 splice up,FLuc modulator,ELG1 genotox,Rab9 prom act,NPC1 prom act
OCC1=CC[N+]2(Cc3ccccc3)CCC(O)[C@@H]12 (stereo not given in full),4%,/,/,/,/
CCCC(=O)Nc1ccc2c(c1)nc(CCN1CCCCC1)n2C,/,0%,0%,1%,-2%
Cc1cccc(C(=O)Nc2nc(-c3nnn(-c4cc(F)ccc4F)c3C)ns2)c1,/,3%,/,/,/
Cc1cc(N2CCCCC2)nc2ccc(NC(=O)CCC(=O)NCCC(C)C)cc12,65%,7.6µM*,?,3.2µM*,?
COc1ccccc1N1CCN(CC(O)COc2ccc(C)cc2C(C)(C)C)CC1 (stereo not given),-29%,-9%,/,/,/
Cc1ccc(S(=O)(=O)N2CCOCC2)cc1NC(=O)COc1ccc(-c2nnco2)cc1,-13%,-12%,-11%,0%,-4%
Clc1ccc(-c2nc(-c3cnccn3)no2)cc1,/,2.4µM*,?,0.71µM*,0.56µM*
COc1ccccc1CCC(=O)Nc1nc2ccccc2[nH]1,13µM*,13µM*,?,?,?
Cc1ccc(N/N=C(\C#N)C(=N)N2CCCCCC2)cc1,2.2µM*,2.7µM*,1.8µM*,0.79µM*,0.5µM*
CC(C)c1ccc(NC(=O)COc2ccc(C3SCCS3)cc2)cc1,/,-3%,0%,-1%,1%
O=C(NNC(=O)c1ccc(NC(=O)c2ccccc2)cc1)c1ccccc1,4%,-3%,18%,-1%,-6%
O=c1cnc2cnc(Oc3ccccc3)nc2n1Cc1ccc(F)cc1,-12%,/,/,/,/
Cc1ccc(-c2nc(C)c(C(=O)O)s2)cc1,/,4.8µM*,?,?,-14%
Cc1ccc(Cl)cc1NC(=O)c1cccc(OC(F)F)c1,-31%,-24%,-1%,-5%,-2%
O=C(Nc1ccc(N2CCN(C(=O)c3ccccc3)CC2)cc1)c1ccc2c(c1)OCCO2,/,?,-18%,-1%,-7%
Nc1nn(-c2ccccc2)c(N)c1N=Nc1ccc2c(c1)OCO2,6.3µM*,1.7µM*,?,0.63µM*,?
Cc1ccc(S(=O)(=O)Nc2ccc(N=Nc3ccc(O)cc3)cc2)cc1,16%,-11%,4%,-4%,1%
CCN(c1ccccc1)C(CNS(=O)(=O)c1ccccc1)c1ccccc1 (stereo not given),-6%,-10%,/,/,/
CC1(C2CC2)NC(=O)N(CC(=O)Nc2ccccc2F)C1=O (stereo not given),/,3%,7%,0%,-1%
Cc1cc(C(=O)NC2CCC(C)CC2)c(C)o1 (stereo not given),/,9.5µM*,5.2µM*,1.8µM*,1.4µM*
O=C(NCc1ccc2c(c1)OCO2)c1c(Cl)cccc1Cl,/,5%,-8%,-1%,2%
CC(C)c1ccc(CN2CCC(Oc3ccc(C(=O)N4CCCC4)cc3)CC2)cc1,/,0%,-8%,-6%,0%
Clc1cccc(/C=N/Nc2ncnc3ccccc23)c1,?,4.8µM*,?,4µM*,?
Oc1ccc(/C=N/Nc2ccc(C(F)(F)F)cn2)c(O)c1,/,12µM*,?,12%,-21%
CCOc1ccc(OCC)c(NC(=O)c2ccc(-c3ccccc3)s2)c1,4%,3%,/,/,/
SMILES,SMN2 splice up,FLuc modulator,ELG1 genotox,Rab9 prom act,NPC1 prom act
COc1ccc(OCCOc2ccccc2[N+](=O)[O-])cc1,?,17µM*,?,?,?
CCC1Oc2ccccc2N(CC(=O)NCCN2C(C)CCCC2C)C1=O (stereo not given),10µM*,0%,-1%,-1%,-1%
O=C(CSc1cn(CC(=O)N2CCOCC2)c2ccccc12)N1CCOCC1,/,-2%,1%,0%,2%
O=C(CSc1ccc(-c2nc3ccccc3[nH]2)cn1)Nc1ccc(S(=O)(=O)NC2CC2)cc1,44%,1.5µM*,0%,2%,-1%
N#CCc1ccccc1C(=O)OCC(=O)N(Cc1ccccc1)Cc1ccccc1,/,5%,-2%,0%,-1%
COc1ccccc1CNC(=O)COC(=O)/C=C/c1ccc2ccccc2n1,/,/,10%,/,/
C=CCNc1ncnc2c1[nH]c1ccc(C)cc12,2.8µM*,4.3µM*,9.2µM*,2.5µM*,?
COc1ccc(N2CCN(CC(=O)Nc3nc(C)cs3)CC2)cc1,/,10%,-5%,-4%,-3%
Cc1nn2c(-c3ccccc3)nnc2c2ccccc12,5.6µM*,19µM*,?,?,?
COc1ccc(NC(=O)N2CC3(CCNCC3)C2)cc1,8%,/,/,/,/
CCOC(=O)CSc1ccc(-c2nc3ccccc3[nH]2)cn1,/,12µM*,0%,-2%,-1%
COc1cc(/C=N/NC(=O)c2ccccn2)ccc1OC(=O)c1ccc(Br)cc1,/,-8%,?,24%,?
Cc1ccc2nc(-c3ccc(Cl)c(NC(=O)c4ccc5c(c4)OCCO5)c3)oc2c1,-34%,11µM*,/,/,/
O=C(NC(=S)Nc1cccc2c(O)cccc12)c1ccco1,/,21µM*,0%,17%,9%
CC#CCN1c2ccccc2[C@]23C[C@@H](C(=O)OC)N(C(=O)COCc4ccccc4)C2=NC(C(=O)OC)=C(C(=O)OC)[C@H]13,0%[9.22 µM],/,/,/,/
O=C(Nc1nc2cc3c(cc2s1)OCCO3)c1ccncc1,?,1.7µM*,?,1.6µM*,2.2µM*
COC(=O)c1ccccc1-c1ccc(C=O)o1,/,-1%,1%,-2%,-1%
CCOC(=O)c1c(Nc2ccc(C)cc2)nnc(-c2ccccc2)c1-c1ccccc1,-24%,-11%,/,/,/
CCN1CCN(C(=O)CSc2cc(=O)n(CC)c3ccccc23)CC1,24%,-2%,21µM*,-1%,0%
COc1ccc(OC)c(NC(=O)Nc2nnc(N3CCCCC3C)s2)c1 (stereo not given),/,19µM*,7%,7%,11%
CCOC(CNC(=O)Cn1nc(C)c2ccccc21)OCC,-15%,-3%,1%,2%,-3%
O=C(NNC(=S)Nc1ccccc1)Nc1ccccc1,5.6µM*,?,13%,22%,15%
COc1ccc(N2CCN(C(=O)CCCOc3cc(=O)n(C)c4ccccc34)CC2)cc1,-8%,3%,0%,2%,-1%
CCOC(=O)Cc1csc(NC(=O)c2cccc(OC)c2)n1,-3%,?,3%,0%,4%
Cc1ccc(C(c2c(C)n(C)n(-c3ccccc3)c2=O)c2c(C)n(C)n(-c3ccccc3)c2=O)s1,-31%,1%,-4%,-5%,-7%
COC(=O)c1ccc(NC(=O)c2ccc(OC(C)=O)c(OC)c2)cc1,?,11µM*,?,?,?
O=C(Nc1ccccc1N1CCCCC1)c1ccc(-c2cccc(Cl)c2)o1,-40%,-11%,4%,-2%,3%

# Assay outcomes: PubChem BioAssay, National Center for Advancing Translational Sciences (NCATS)
